# Bioassay records as filed in PubChem BioAssay.
# A selection: hits, their analogues and other compounds. The true share with any hit is near 3.1%.
# p53null 39C tox: kills p53 null cells at the nonpermissive temperature; H1299 p53-null (neo) cells, 39C, ATPlite viability, 24 h; Potency, µM (series often up to 46.1 µM), most hits filed as cytotoxic; hit rate 0.97% among 55,000; also: nearly all actives have a fitted effect of over 50% in size
#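 H1299 lung cancer cells, p53-null (H1299-neo) or expressing p53 A138V (H1299-p53A138V), were plated overnight at 37C, then exposed to compounds at up to 46 uM for 24 hr at 39C. Viability was read by ATP-based luminescence.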
# PMP22 txn prim: modulators of PMP22 gene transcription in S16 Schwann cells; AID 1508649; Potency, µM (titrated, usually from 57.5 µM), hits mostly inhibitors; hit rate 2% among 43,000; S16 Pmp22-F2sN Schwann cells, FLuc/NLuc coincidence luminescence, 24 h; active = clear falling dose curves in both reporters; inconclusive = both reporters move, but less clearly or upward; inactive = either reporter flat; the % is the NLuc reporter signal
#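 Transcriptional readout in edited S16(c9) cells: two luciferases reported from the Pmp22 locus, measured in turn after 24 h compound incubation.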
# OvCa metastasis: ovarian cancer metastasis inhibition, 3D TME model; Potency, µM (doses to about 45.8 µM), actives largely listed as inhibitors; SKOV3ip1-GFP adhesion/invasion on 3D omental model, fluorescence; hit rate 0.1% among 46,000; also: nearly all actives have a fitted effect of over 65% in size
#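 qHTS, 4-pt dose (0.36-46 umol/L); SKOV3ip1-GFP, 1,200 cells/well, no FBS; primary omental fibroblast/mesothelial co-culture 48 h pre-grown; 2 h RT + 16 h 37 C; PBS wash, 4% PFA; GFP count 488/509 nm.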
# p53null 32C tox: p53 null cell cytotoxicity, permissive temperature; H1299-neo p53 null cells, ATP luminescence, 24 h, 32C; Potency, µM (series often up to 46.1 µM), usual class: cytotoxic; hit rate 0.62% among 55,000; also: nearly all actives have a fitted effect of over 55% in size
#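 Cells lacking p53 (H1299-neo) are plated at 600 per well and allowed to settle overnight at 37C. Test compounds (up to 46 uM) are added and held 24 hours at 32C, then ATP is quantified by luminescence.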
# S16 viability: cytotoxicity in S16 Pmp22-F2sN Schwann cells; S16 Pmp22-F2sN Schwann cells viability, CellTiter-Glo, 24 h; Potency, µM (series often up to 57.5 µM), actives largely listed as cytotoxic; hit rate 0.48% among 43,000; also: nearly all actives have a fitted effect of over 65% in size
#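 Rat S16 Schwann reporter line, 24 h treatment with library compounds delivered at 23 nL per well. Cell viability by CellTiter-Glo luminescence.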
# pS6 MEF inh: inhibitors of mTORC1 signaling in Tsc2-/- p53-/- MEF cells; Tsc2-/- p53-/- MEF, phospho-rpS6 immunofluorescence/PI, 24 h; Potency, µM (doses to about 38.3 µM), hits mostly inhibitors; hit rate 0.78% among 44,000; also: nearly all actives have a fitted effect of over 50% in size
#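 Readout is phospho-S6 Alexa 488 signal normalized to PI per well, reported as % active cells with thresholds set from rapamycin (7.5 nM) and DMSO controls. Cells: Tsc2-/-, p53-/- MEFs, 24 hrs compound at 37 C; PI cell number serves as viability.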
# NLuc saturating: counter-screen for PMP22 expression modulators: NanoLuc inhibition, saturating substrate; hit rate 4% among 690; Potency, µM (series often up to 57.5 µM), most hits filed as inhibitors; Secreted NLuc enzyme (filtered S16 cell medium), Nano-Glo luminescence; shares compounds with PMP22 txn prim
# NLuc Km counter: counter-screen for PMP22 expression modulators: NanoLuc inhibition at Km. shares compounds with PMP22 txn prim. secreted NLuc enzyme, coelenterazine luminescence, Km conditions. Potency, µM (titrated, usually from 57.5 µM), most hits filed as inhibitors. hit rate 5% among 690. AID 1508639
# FLuc counter: firefly luciferase enzyme inhibition artifact for PMP22 screen; shares compounds with PMP22 txn prim; purified P. pyralis FLuc, luminescence, 10 min; Potency, µM (titrated, usually from 57.5 µM), hits mostly inhibitors; 690 tested, under 10 active; AID 1508640
# Target sequence (P08659 whole entry, looked up): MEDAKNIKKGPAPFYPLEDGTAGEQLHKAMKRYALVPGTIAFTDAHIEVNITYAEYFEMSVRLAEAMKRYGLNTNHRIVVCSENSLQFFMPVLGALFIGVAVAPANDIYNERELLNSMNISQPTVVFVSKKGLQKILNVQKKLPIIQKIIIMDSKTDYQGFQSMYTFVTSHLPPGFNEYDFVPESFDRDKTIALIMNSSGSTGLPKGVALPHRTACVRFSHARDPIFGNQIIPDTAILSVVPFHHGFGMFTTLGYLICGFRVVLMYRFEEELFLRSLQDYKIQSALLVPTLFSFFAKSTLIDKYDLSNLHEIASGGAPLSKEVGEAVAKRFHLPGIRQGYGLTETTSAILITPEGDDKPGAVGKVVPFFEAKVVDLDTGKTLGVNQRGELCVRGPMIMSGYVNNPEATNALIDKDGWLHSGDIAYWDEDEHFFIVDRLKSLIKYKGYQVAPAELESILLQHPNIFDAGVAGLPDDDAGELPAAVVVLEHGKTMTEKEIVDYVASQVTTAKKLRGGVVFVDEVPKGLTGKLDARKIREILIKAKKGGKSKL
# S16 viab conf: confirmation of cytotoxicity in S16 Pmp22-F2sN Schwann cells (luciferase reporters placed in the Pmp22 gene); shares compounds with PMP22 txn prim; S16 Schwann cells viability, CellTiter-Glo ATP luminescence, 24 h; Potency, µM (top dose mostly 57.5 µM), usual class: cytotoxic; hit rate 7% among 690
# PMP22 txn conf: PMP22 transcription modulation, confirmatory; shares compounds with PMP22 txn prim; S16 Schwann cells Pmp22-F2sN, dual luciferase, 24 h; Potency, µM (doses to about 57.5 µM), hits mostly inhibitors; hit rate 22% among 690; AID 1508646; active = clear falling dose curves in both reporters; inconclusive = both reporters move, but less clearly or upward; inactive = either reporter flat; the % is the FLuc reporter signal
# PMP22 HiBiT cnf: confirmation of modulators of rat PMP22 protein expression; S16 Schwann cells Pmp22-HiBiT, luminescence, 48 h; AID 1508647; 95 tested, under 10 active; shares compounds with PMP22 txn prim; Potency, µM (top dose mostly 27.9 µM), usual class: inhibitors
# Target sequence (P25094 whole entry, looked up): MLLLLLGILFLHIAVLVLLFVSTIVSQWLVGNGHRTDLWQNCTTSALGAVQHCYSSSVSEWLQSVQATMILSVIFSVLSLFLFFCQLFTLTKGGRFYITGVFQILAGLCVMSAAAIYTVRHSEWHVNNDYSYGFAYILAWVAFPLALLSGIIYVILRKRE
# A number is an active result; . = inactive; ? = inconclusive; / = no result shown. Unless noted, calls follow the shape of the dose curve; as a rule, active = well fitted curve in the direction sought with a large enough effect; inconclusive = small, poorly fitted or top-dose-only effect, or another doubt; inactive = no such curve, though single readings can be large; an effect the other way counts as inactive or inconclusive.
SMILES,p53null 39C tox,PMP22 txn prim,OvCa metastasis,p53null 32C tox,S16 viability,pS6 MEF inh,NLuc saturating,NLuc Km counter,FLuc counter,S16 viab conf,PMP22 txn conf,others
CN[C@@H](C)[C@H]1[C@H](O)C[C@@]2(C)[C@@H]3CC[C@H]4C(C)(C)[C@@H](NC)CC[C@@]45C[C@@]35CC[C@]12C,/,/,.,/,/,/,/,/,/,/,/,
CCc1ccc(CNC(=O)c2nn(-c3ccc(C)cc3)c(=O)c3c2c2ccccc2n3C)cc1,.,2.8µM,.,.,.,.,.,.,.,?,?,
COc1ccc(-c2cc(C(F)(F)F)n3nc(C)c(-c4ccccc4)c3n2)cc1OC,.,11µM,.,.,.,.,.,.,.,.,?,
O=C(CSc1nc(=O)n(Cc2ccncc2)c2c1CCC2)Nc1cccc(F)c1,.,?,.,.,.,.,/,/,/,/,/,
O=C(Nc1ccc(Cl)cc1)c1cnn2c1NC(c1ccccc1)=CC2c1ccccc1 (stereo unspecified),?,14µM,.,.,?,.,?,?,.,.,?,
CCNC(=O)Nc1ccc(Oc2ncnc(N)c2C=NOC)cc1Cl,/,/,.,/,/,/,/,/,/,/,/,
CCCCN(Cc1ccco1)C(=O)c1cc2c(s1)-c1c(C)cccc1OC2,.,?,.,.,.,.,/,/,/,/,/,
COc1ccc(Cl)cc1NC(=O)Cn1c(=O)n(-c2ccc(C)cc2)c(=O)c2ccc(C(=O)NCc3ccccc3Cl)cc21,?,10µM,.,.,.,.,.,.,.,31µM,11µM,
COC(=O)c1ccc(CSc2nc3c([nH]c4ccccc43)c(=O)n2-c2cccc(Cl)c2)o1,.,17.9µM,.,.,.,.,?,.,.,?,6.11µM,
Cc1ccc(C)c(CN2C(=O)c3ccccc3S(=O)(=O)c3ccc(C(=O)NCCCN4CCCC(C)C4)cc32)c1 (stereo unspecified),?,?,?,.,?,?,/,/,/,/,/,
CCOc1ccccc1Nc1sc(C(=O)c2ccccc2)c(N)c1S(=O)(=O)c1ccc(C)cc1,.,2.8µM,?,.,?,.,.,.,.,.,?,
COC(=O)c1cc2occc2n1Cc1cccc(C)c1,.,?,.,.,.,.,.,?,.,.,.,
CC(=O)[C@]1(O)Cc2c(O)c3c(c(O)c2[C@@H](O[C@H]2C[C@H](N)[C@@H](O)[C@H](C)O2)C1)C(=O)c1ccccc1C3=O,/,/,.,/,/,/,/,/,/,/,/,
COc1ccc(C2CC(=O)c3cc(-c4nc(-c5ccc(Cl)cc5)cs4)c(=O)[nH]c3C2)cc1 (stereo unspecified),.,?,.,.,.,.,/,/,/,/,/,
O=C(Nc1ccc2c(c1)CCC2)C1CCCO1 (stereo unspecified),.,/,/,.,/,/,/,/,/,/,/,
CCOc1ccc(-c2nc(CSCC(=O)NCCc3ccccc3)c(C)o2)cc1,.,?,.,.,.,.,?,?,19.3µM,.,.,
CCOC(=O)c1ccc(-c2ccc(/C=C(\C#N)C(=O)Nc3cccc(C)c3)o2)cc1,.,?,.,.,.,.,?,.,.,.,17µM,
CN(C)CCNC(=O)c1ccc(Cn2c(=O)c3cccn3c3cccnc32)cc1,.,10.6µM,.,.,.,?,.,?,.,.,.,
O=C(NCCCN1CCN(c2ccc(F)cc2)CC1)c1ccc2nc(Cc3ccccc3)oc2c1,.,15.8µM,.,.,.,.,.,.,.,.,?,
COc1ccc(S(=O)(=O)NCC(c2ccco2)S(=O)(=O)c2ccc(C)cc2)cc1C (stereo unspecified),.,?,.,.,?,.,/,/,/,/,/,
Cc1c(Cl)ccc2sc(NC(=O)c3ccc(S(=O)(=O)N4CCCC4)cc3)nc12,.,.,.,.,.,.,/,/,/,/,/,
CC(=O)N[C@@H]1[C@H](O[C@@H]2c3ccc(c(Cl)c3)Oc3cc4cc(c3O[C@H]3O[C@H](CO)[C@@H](O)[C@H](O)[C@H]3NC(=O)CCCCCCCC(C)C)Oc3ccc(cc3Cl)C[C@H]3NC(=O)[C@H](N)c5ccc(O)c(c5)Oc5cc(O)cc(c5)[C@H](NC3=O)C(=O)N[C@H]4C(=O)N[C@H]3C(=O)N[C@@H]2C(=O)N[C@@H](C(=O)O)c2cc(O)cc(O[C@H]4O[C@H](CO)[C@@H](O)[C@H](O)[C@H]4O)c2-c2cc3ccc2O)O[C@H](CO)[C@@H](O)[C@@H]1O,/,/,.,/,/,/,/,/,/,/,/,
CCN1CCN(CCCNC(=O)c2ccc3c(c2)sc2nc(-c4ccc(C)cc4)cn23)CC1,.,9.5µM,.,.,?,.,15µM,?,6.9µM,19µM,17µM,
COc1ccc(C2=C(C)C(=NCCCN3CCN(c4cc(C)ccc4C)CC3)NS2(=O)=O)cc1,.,15.2µM,.,.,.,.,.,.,.,.,?,
Cc1cc(Nc2nc(N[C@@H](C)c3ccc(F)cc3)c(C#N)cc2F)n[nH]1,/,/,.,/,/,/,/,/,/,/,/,
SMILES,p53null 39C tox,PMP22 txn prim,OvCa metastasis,p53null 32C tox,S16 viability,pS6 MEF inh,NLuc saturating,NLuc Km counter,FLuc counter,S16 viab conf,PMP22 txn conf,others
NCc1c[nH]c(=S)n1[C@H]1CCc2c(F)cc(F)cc2C1,/,/,.,/,/,/,/,/,/,/,/,
O=C(c1ccc(CS(=O)c2ccccc2Cl)o1)N1CCN(c2cccc(C(F)(F)F)c2)CC1 (stereo unspecified),?,11.9µM,.,.,.,?,.,?,.,.,?,PMP22 HiBiT cnf=?
CCc1ccccc1NC(=O)Cn1nnc(C(=O)NCc2cccs2)c1N,.,?,?,.,.,.,.,.,.,.,?,
C=C[C@@H]1CN2CCC1C[C@H]2[C@H](O)c1ccnc2ccc(OC)cc12 (stereo partly specified),/,/,.,/,/,/,/,/,/,/,/,
Cc1nc2cnc3ccc(C#Cc4cccnc4)cc3c2n1-c1ccc(C(C)(C)C#N)cc1,/,/,.,/,/,/,/,/,/,/,/,
CCOC(=O)[C@H](CCc1ccccc1)N[C@@H](C)C(=O)N1CCCC1C(=O)O (stereo partly specified),/,/,.,/,/,/,/,/,/,/,/,
CCOc1ccccc1Nc1sc(C(=O)c2ccc(Cl)cc2)c(N)c1C#N,.,15µM,.,.,.,.,.,.,.,.,.,
CC1(C)C(=O)N(CC(=O)Nc2ccc(Br)cc2F)c2ccccc21,.,.,.,.,.,.,/,/,/,/,/,
C[C@]12CC[C@H](O)CC1=CCC1C2CC[C@]2(C)C(n3cnc4ccccc43)=CCC12 (stereo partly specified),/,/,.,/,/,/,/,/,/,/,/,
